SKN-1 inh: inhibitors of C. elegans SKN-1 | C. elegans VP596 Pgst-4::GFP/RFP ratio, acrylamide-induced, 24 h | inhibition, % at 21.8 µM | 0.49% of 360,000 active | AID 624304;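 active means interference check ratio from 0.5 to 1.5 plus GFP to RFP signal ratio inhibition reaching or exceeding a fixed threshold, cut at about 30% in these data, passing the limit was not always enough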
CendR NRP1 mod: modulators of CendR peptide binding to human neuropilin-1; O14786; FAM-RPARPAR peptide binding to NRP-1, fluorescence polarization; inhibition, % at 25 µM; 0.85% of 360,000 active; AID 602438;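 active means inhibition or corrected inhibition above about 18%, plus a signal ratio from 0.5 to 1.5, limit read from the data, passing the limit was not always enough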
ATG4B inh: ATG4B (human) cysteine protease inhibition; Q9Y4P1; inhibition, % at 8.33 µM; AID 504462; 0.51% of 340,000 active; ATG4B cleavage of LC3-PLA2, NBD-HPC fluorescence, 1 h; in the data active means inhibition above about 40%
Target sequence (Q9Y4P1 whole entry, looked up): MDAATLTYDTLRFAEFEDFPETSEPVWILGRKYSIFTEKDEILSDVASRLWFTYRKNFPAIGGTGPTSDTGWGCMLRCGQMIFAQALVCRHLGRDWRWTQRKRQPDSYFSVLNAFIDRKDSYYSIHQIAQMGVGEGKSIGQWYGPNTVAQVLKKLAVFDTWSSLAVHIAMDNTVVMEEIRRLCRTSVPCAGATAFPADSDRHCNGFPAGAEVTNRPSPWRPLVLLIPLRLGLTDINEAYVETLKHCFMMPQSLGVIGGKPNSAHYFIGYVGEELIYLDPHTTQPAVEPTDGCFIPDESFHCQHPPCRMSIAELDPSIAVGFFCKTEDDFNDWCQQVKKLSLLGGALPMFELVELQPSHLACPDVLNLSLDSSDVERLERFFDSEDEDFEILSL
F508del corr: CFTR F508del correction in bronchial cells; activity (quench increase), % at 7.58 µM; AID 720511; 0.36% of 350,000 active; CFBE cells, YFP halide quenching; stimulated with forskolin plus potentiator P3; % fluorescence drop versus neutral controls;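 active means mean added fluorescence quench of at least 8% versus neutral control, with both replicates also reaching 8%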;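 further: cells transiently co-express mutant CFTR-F508del with the halide-sensitive YFP; corrector assay measuring rescue of mutant channel to the surface after 24 h compound exposure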
MPTP inh: inhibitors of mitochondrial permeability transition pore; inhibition, % at 10 µM; isolated mouse mitochondria, Ca2+ swelling absorbance, 30 min; AID 602449; 1.4% of 360,000 active;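 active means inhibition of 50% or more, scaled per plate between neutral and stimulator controls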;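 further: 0% = DMSO wells given calcium and 100% = 1 mM EGTA wells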
Rh123 counter: mitochondrial membrane potential, counter-screen; shares compounds with MPTP inh; isolated mitochondria, Rhodamine 123 fluorescence; inhibition, % at 10 µM; 78% of 5,000 active; AID 624504; in the data active means inhibition above about 22%;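 further: 0% = DMSO vehicle and 100% = positive control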
MPTP abs DR: MPTP inhibition, dose response swelling confirmation. AID 651561. shares compounds with MPTP inh. IC50, µM. isolated mitochondria swelling, absorbance. 58% of 780 active; in the data active means IC50 below about 20 µM
MPTP cs DR: MPTP inhibitor counter-screen activity, dose response. shares compounds with MPTP inh. isolated mitochondria counterscreen, fluorescence read-out. IC50, µM. 49% of 780 active. AID 651564; in the data active means IC50 below about 80 µM
Starred values were filed as active, the others as inactive; i = inactive; nt = no result given; + = active, no number. In the library only some 2.7% were active in any assay of this set; here they are far more common.

SMILES	SKN-1 inh	CendR NRP1 mod	ATG4B inh	F508del corr	MPTP inh	Rh123 counter	others
COc1ccc(S(=O)(=O)N(C)C[C@H]2Oc3ccc(NC(=O)Cc4cn(C)c5ccccc45)cc3CC(=O)N([C@@H](C)CO)C[C@H]2C)cc1	nt	nt	nt	0.5	nt	nt
C[C@@H]1CN([C@H](C)CO)C(=O)c2cc(NC(=O)c3ccncc3)ccc2O[C@@H](C)CCCCO[C@@H]1CN(C)Cc1ccc(C(=O)O)cc1	nt	nt	nt	-2.3	nt	nt
O=S(=O)(Nc1ncccn1)c1ccc(NC(=S)Nc2ccc(Cl)cc2)cc1	6.4	-4.5	-1.3	-0.8	97.9*	95.6*
C[C@H](CO)N1C[C@H](C)[C@@H](CN(C)C(=O)Nc2ccccc2)Oc2ccc(NC(=O)CCC(F)(F)F)cc2CC1=O	nt	nt	nt	-2.8	nt	nt
O=C(NC(CC1=CCCCC1)c1ccc2ccccc2c1)C(F)(F)F (stereo not given)	nt	nt	nt	-0.6	nt	nt
O=C(Cc1ccc(S(=O)(=O)N2CCOCC2)s1)Nc1cc(C(F)(F)F)cc(C(F)(F)F)c1	-9.2	-6.1	-35.7	-5.7	69.3*	77.9*
O=C(NC(Nc1nc2ccc([N+](=O)[O-])cc2s1)(C(F)(F)F)C(F)(F)F)c1ccccc1Cl	20.8	-40.1	-6.9	nt	92.5*	91.7*
O=C(NNC(=S)Nc1cccc(Cl)c1)c1ccccc1OC(F)F	-10.1	-6.8	12.9	nt	86.5*	90.0*
Cc1nc2ccccn2c1C(=O)CSc1ccc(Cl)cc1Cl	10.1	6.1	-5.1	nt	72.3*	4.0
COc1cccc(NC(=O)Nc2ccc3nsnc3c2)c1	13.7	10.2	-10.3	-1.2	93.1*	86.6*
COC(=O)C[C@H]1CC[C@@H]2[C@H](COc3ccc(NC(=O)Nc4ccc(C#N)cc4)cc3C(=O)N2C)O1	nt	nt	nt	1.6	nt	nt
Cc1c(Cl)cccc1NC(=S)NCC(C)C	4.1	1.9	35.6	1.1	6.9	nt
CC(=O)Nc1ccc(S(=O)(=O)Nc2ccc3nc(C)sc3c2)cc1	-9.4	13.8	2.1	-0.5	59.3*	83.0*
Cc1csc2c(N3CCN(C(=O)Nc4ccc(OC(F)(F)F)cc4)CC3)ncnc12	-0.5	2.2	-28.2	-0.6	88.8*	72.4*
CCCCNc1c(-c2ccc(OC)c(SC(C)CC)c2)nc2cc(C)ccn12 (stereo not given)	9.8	-5.0	12.2	3.0	46.3	nt
O=C(NNC(=S)Nc1ccc(F)cc1)C1CC1c1ccc(Cl)cc1 (stereo not given)	-8.5	-5.4	-5.7	nt	14.7	nt
COc1ccc2c3c([nH]c2c1)[C@H](CO)NCC31CCN(C(=O)C2CCCCC2)CC1	nt	nt	nt	-0.4	nt	nt
COc1ccc(N2CCN(C(=O)CSc3nnc4n3C(C)(C)Cc3ccccc3-4)CC2)cc1	12.7	4.9	-9.1	nt	17.1	nt
CN(C)CCCNC(=O)c1cccc(-c2ccc3nncn3c2)c1	0.2	9.3	nt	-0.8	-0.3	nt
N#C/C(=C(/O)c1ccc([N+](=O)[O-])cc1)c1nc2ccccc2[nH]1	5.7	22.2	-0.5	1.8	3.5	nt
Nc1c2c(nc3sc4c(c13)CCCCC4)CCCCC2	1.6	-2.0	1.1	-8.4	77.8*	92.6*
COc1ccc(Nc2nc(N3CCCC3)c3ccccc3n2)cc1	18.9	1.9	7.6	nt	102.8*	100.5*
CC1(O)CC(c2ccc(Cl)cc2)=NN1C(=O)c1ccc(Cl)cc1 (stereo not given)	-11.4	8.8	12.2	-1.0	68.2*	88.4*
O=C(Nc1ccc(Cl)cc1)C1C2CCC3C(CCC21)C3(Cl)Cl (stereo not given)	-14.1	16.3	-3.9	nt	5.1	nt
CC1OC2(OC1C)C(=O)Nc1ccccc12 (stereo not given)	-11.7	11.3	-10.3	nt	+	-2.5	MPTP abs DR=>100;MPTP cs DR=>80
CC1CC(C)(C)CC2(C1)NC(=O)N(CC(=O)Nc1c(F)cccc1F)C2=O (stereo not given)	16.9	5.9	-20.1	1.7	0.3	nt
Cn1c(=O)c2c(nc(NCCOc3ccc(C(C)(C)C)cc3)n2C)n(C)c1=O	5.3	4.1	2.3	nt	101.1*	6.3	MPTP abs DR=2.3*;MPTP cs DR=36.4*
Nc1ccn([C@@H]2O[C@H](C(=O)NCCc3ccc(F)cc3)[C@@H](O)[C@H]2O)c(=O)n1	-6.9	0.5	nt	-0.9	-1.2	nt
CCOc1ccc(CN(C)c2ccc(S(=O)(=O)N3CCN(C)CC3)cc2[N+](=O)[O-])cc1OC	5.5	8.2	-8.2	nt	55.0*	92.8*

Screens from PubChem.
